Positions count from the first letter of the chain named.

Our source for the binding signal values is paper PMC8384837, “Expanding the binding specificity for RNA recognition by a PUF domain”.

Common to all, as to test: yeast three-hybrid, YBZ-1, SC-Leu-His + 0.5 mM 3-AT, 4 days
Holding throughout (conditions): tags: N-Gal4 AD-HA kept; label: inside an RPR1-promoter hybrid RNA with tandem MS2 sites; ssRNA

In one experiment the target is PUM1 PUF domain R4-GYP (Homo sapiens, UniProt Q14671 828-1176, N971G;H972Y;Q975P). The essentials:
(§1)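 The interaction score is the logarithmic change in variant frequency from input to selection. It uses log2, with a pseudocount of 1 for absent variants, and frequencies came from PCR-amplified, Illumina-sequenced repeat regions. The libraries were Pumilio-1 PUF domains randomized at the three base-contacting residues per repeat, co-expressed with matching RNA elements in strain YBZ-1 (LexA–MS2 coat fusion, HIS3 reporter). Plating lasted four days on SC-Leu (input) or SC-Leu-His + 0.5 mM 3-AT (selection).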

A further experiment concerns the target PUM1 PUF domain R1-GPK (Homo sapiens, UniProt Q14671 828-1176, S863G;R864P;Q867K). The method, boiled down: as §1
Another experiment deals with PUM1 PUF domain R1-RMS (Homo sapiens, UniProt Q14671 828-1176, S863R;R864M;Q867S). The essentials: as §1
The target of another experiment is PUM1 PUF domain R1-LKR (Homo sapiens, UniProt Q14671 828-1176, S863L;R864K;Q867R). The method, boiled down: as §1
For another experiment, the target named is PUM1 PUF domain R4-TAQ (Homo sapiens, UniProt Q14671 828-1176, N971T;H972A). The method, boiled down:
as §1

Another experiment deals with T1, PUM1 PUF domain R6-FWS (Homo sapiens, UniProt Q14671 828-1176, N1043F;Y1044W;Q1047S).
T1 sequence: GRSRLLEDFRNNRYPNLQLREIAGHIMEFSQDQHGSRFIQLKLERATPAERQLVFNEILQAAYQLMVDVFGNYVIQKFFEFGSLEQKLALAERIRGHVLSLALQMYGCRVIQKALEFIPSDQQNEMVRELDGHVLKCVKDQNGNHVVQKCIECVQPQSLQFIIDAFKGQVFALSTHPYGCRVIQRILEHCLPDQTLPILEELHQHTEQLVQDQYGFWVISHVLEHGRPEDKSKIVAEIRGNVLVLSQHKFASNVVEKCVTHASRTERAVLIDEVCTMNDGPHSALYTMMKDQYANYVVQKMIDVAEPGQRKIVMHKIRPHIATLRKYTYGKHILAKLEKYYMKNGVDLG
The essentials: as §1

Another experiment addresses T2, PUM1 PUF domain R6-LYA (Homo sapiens, UniProt Q14671 828-1176, N1043L;Q1047A).
T2 sequence: T1 sequence with F216L, W217Y, S220A
The method, boiled down: as §1

The next experiment deals with PUM1 PUF domain R8-NWH (Homo sapiens, UniProt Q14671 828-1176, Y1123W;Q1126H). The method, boiled down: as §1
In a further experiment the target is PUM1 PUF domain R8-RCR (Homo sapiens, UniProt Q14671 828-1176, N1122R;Y1123C;Q1126R). The essentials: as §1
In a further experiment the target is PUM1 PUF domain R3-GPV (Homo sapiens, UniProt Q14671 828-1176, C935G;R936P;Q939V). The essentials: as §1
The next experiment has as its target PUM1 PUF domain R8-RYR (Homo sapiens, UniProt Q14671 828-1176, N1122R;Q1126R). The essentials: as §1
A further experiment has as its target PUM1 PUF domain R8-DYR (Homo sapiens, UniProt Q14671 828-1176, N1122D;Q1126R). The essentials: as §1
The next experiment concerns the target PUM1 PUF domain R3-VRH (Homo sapiens, UniProt Q14671 828-1176, C935V;Q939H). The method, boiled down:
as §1

For a further experiment, the target named is PUM1 PUF domain R7-KHQ (Homo sapiens, UniProt Q14671 828-1176, S1079K;N1080H;E1083Q). The method, boiled down: as §1
The next experiment has as its target PUM1 PUF domain R8-HFL (Homo sapiens, UniProt Q14671 828-1176, N1122H;Y1123F;Q1126L). The essentials:
as §1

Another experiment concerns the target PUM1 PUF domain R8-KRH (Homo sapiens, UniProt Q14671 828-1176, N1122K;Y1123R;Q1126H). The method, boiled down: as §1
Another experiment concerns the target PUM1 PUF domain R3-LWI (Homo sapiens, UniProt Q14671 828-1176, C935L;R936W;Q939I). The method, boiled down: as §1
In the next experiment the target is PUM1 PUF domain R3-SSD (Homo sapiens, UniProt Q14671 828-1176, C935S;R936S;Q939D). The essentials: as §1
The target in another experiment is PUM1 PUF domain R3-WYA (Homo sapiens, UniProt Q14671 828-1176, C935W;R936Y;Q939A). The method, boiled down: as §1
In another experiment the target is PUM1 PUF domain R1-KFV (Homo sapiens, UniProt Q14671 828-1176, S863K;R864F;Q867V). The essentials:
as §1

Turning to “GGCUAGAACUAGUGGAUCCCCCGGCGCCCGGCGGCUCGAGCCCGGGUAAGUGUACAUAGUCUGCAUGCCGCCGGGCGCCAUGCCUGCAGGUCGACUCUAGAAAACAUG”, the binding signal with PUM1 PUF domain R4-GYP was 5.39 log2 enrichment (interaction score).

As for “GGCUAGAACUAGUGGAUCCCCCGGCGCCCGGCGGCUCGAGCCCGGGUAAGUGUAAAUGGUCUGCAUGCCGCCGGGCGCCAUGCCUGCAGGUCGACUCUAGAAAACAUG”, in the experiment with PUM1 PUF domain R1-GPK, the binding signal was 0.78 log2 enrichment (interaction score).

As to “GGCUAGAACUAGUGGAUCCCCCGGCGCCCGGCGGCUCGAGCCCGGGUAAGUGUAAAUCGUCUGCAUGCCGCCGGGCGCCAUGCCUGCAGGUCGACUCUAGAAAACAUG”, the figures for the binding signal in the experiment with PUM1 PUF domain R1-RMS, in the experiment with PUM1 PUF domain R1-LKR and with PUM1 PUF domain R1-GPK were 3.18 log2 enrichment (interaction score), 3.44 log2 enrichment (interaction score) and 4.33 log2 enrichment (interaction score), respectively.

In the case of “GGCUAGAACUAGUGGAUCCCCCGGCGCCCGGCGGCUCGAGCCCGGGUAAGUGUAUAUAGUCUGCAUGCCGCCGGGCGCCAUGCCUGCAGGUCGACUCUAGAAAACAUG”, the binding signal was 3.78 log2 enrichment (interaction score) in the experiment with PUM1 PUF domain R4-TAQ and 7.06 log2 enrichment (interaction score) with PUM1 PUF domain R4-GYP.

As for “GGCUAGAACUAGUGGAUCCCCCGGCGCCCGGCGGCUCGAGCCCGGGUAAGUGAAAAUAGUCUGCAUGCCGCCGGGCGCCAUGCCUGCAGGUCGACUCUAGAAAACAUG”, the results for the binding signal with PUM1 PUF domain R6-FWS and with PUM1 PUF domain R6-LYA were 4.06 log2 enrichment (interaction score) and 1.91 log2 enrichment (interaction score), respectively.

Turning to “GGCUAGAACUAGUGGAUCCCCCGGCGCCCGGCGGCUCGAGCCCGGGUAAGUGUAAAUAGUCUGCAUGCCGCCGGGCGCCAUGCCUGCAGGUCGACUCUAGAAAACAUG”, the binding signal in the experiment with PUM1 PUF domain R8-NWH was 2.75 log2 enrichment (interaction score); with PUM1 PUF domain R4-TAQ, 0.74 log2 enrichment (interaction score); with PUM1 PUF domain R8-RCR it was 1.34 log2 enrichment (interaction score); in the experiment with PUM1 PUF domain R3-GPV, 2.08 log2 enrichment (interaction score); with PUM1 PUF domain R8-RYR it was 6.26 log2 enrichment (interaction score); with PUM1 PUF domain R6-LYA, 2.58 log2 enrichment (interaction score). For the same sequence, the binding signal in the experiment with PUM1 PUF domain R8-DYR is 0.87 log2 enrichment (interaction score); with PUM1 PUF domain R4-GYP, 5.1 log2 enrichment (interaction score); with PUM1 PUF domain R3-VRH, 4.55 log2 enrichment (interaction score).

As to “GGCUAGAACUAGUGGAUCCCCCGGCGCCCGGCGGCUCGAGCCCGGGUAAGUUUAAAUAGUCUGCAUGCCGCCGGGCGCCAUGCCUGCAGGUCGACUCUAGAAAACAUG”, the binding signal with PUM1 PUF domain R7-KHQ was 2.38 log2 enrichment (interaction score).

In the case of “GGCUAGAACUAGUGGAUCCCCCGGCGCCCGGCGGCUCGAGCCCGGGUAAGCGUAAAUAGUCUGCAUGCCGCCGGGCGCCAUGCCUGCAGGUCGACUCUAGAAAACAUG”, the binding signal in the experiment with PUM1 PUF domain R8-RCR was 3.19 log2 enrichment (interaction score); with PUM1 PUF domain R8-RYR, 7.21 log2 enrichment (interaction score); with PUM1 PUF domain R8-HFL, 2.79 log2 enrichment (interaction score); with PUM1 PUF domain R8-DYR, 3.04 log2 enrichment (interaction score); with PUM1 PUF domain R8-KRH it was 2.93 log2 enrichment (interaction score).

“GGCUAGAACUAGUGGAUCCCCCGGCGCCCGGCGGCUCGAGCCCGGGUAAGUGUAAGUAGUCUGCAUGCCGCCGGGCGCCAUGCCUGCAGGUCGACUCUAGAAAACAUG”: the results for the binding signal with PUM1 PUF domain R3-LWI and with PUM1 PUF domain R3-SSD were 3.8 log2 enrichment (interaction score) and 2.19 log2 enrichment (interaction score), respectively.

“GGCUAGAACUAGUGGAUCCCCCGGCGCCCGGCGGCUCGAGCCCGGGUAAGUCUAAAUAGUCUGCAUGCCGCCGGGCGCCAUGCCUGCAGGUCGACUCUAGAAAACAUG”: the binding signal with PUM1 PUF domain R7-KHQ is 4.15 log2 enrichment (interaction score).

As for “GGCUAGAACUAGUGGAUCCCCCGGCGCCCGGCGGCUCGAGCCCGGGUAAGUGUAAUUAGUCUGCAUGCCGCCGGGCGCCAUGCCUGCAGGUCGACUCUAGAAAACAUG”, the binding signal with PUM1 PUF domain R3-WYA was 3.22 log2 enrichment (interaction score); with PUM1 PUF domain R3-GPV it was 2.28 log2 enrichment (interaction score).

For the sequence “GGCUAGAACUAGUGGAUCCCCCGGCGCCCGGCGGCUCGAGCCCGGGUAAGUGUAAAUUGUCUGCAUGCCGCCGGGCGCCAUGCCUGCAGGUCGACUCUAGAAAACAUG”, the binding signal with PUM1 PUF domain R1-RMS was 2.07 log2 enrichment (interaction score); with PUM1 PUF domain R1-LKR it was 2.22 log2 enrichment (interaction score); with PUM1 PUF domain R1-GPK, 2.87 log2 enrichment (interaction score); with PUM1 PUF domain R1-KFV it was 3.92 log2 enrichment (interaction score).
